Measured values from PubChem BioAssay (NCI).
Where “and” joins values, the source holds several entries; their conditions need not be identical. Equal entries are not always repeated. This is part of a sample that, as a whole, favours compounds with a hit. Of some 79,000 tested, about 15% had one in any assay. Where a structure was tested more than once in an assay, its records may differ in their call. Calls of active or inactive are those of the source. Cut-off read from the data, not from the text of the source: active = growth inhibition above about 70%; inactive = the rest.

Experiment: NCI Yeast Anticancer Drug Screen. Data for the cln2 rad14 strain (AID 165);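 note: 0% = growth equal to vehicle treated cultures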
Details: S. cerevisiae cln2 rad14 strain, stronger effect = higher value
Experimental: Growth inhibition of yeast strains with defined genetic alterations is measured as a screen for potential anti-cancer activity. Selected strains with alterations in DNA damage repair or cell cycle control were exposed to compounds and growth inhibition was measured relative to vehicle treated controls. The strain used in this assay is cln2 rad14

[1] = at 5.0 µM (retest, dose inferred, filed as 0.5)
[2] = at 50.0 µM (retest, dose inferred, filed as 5.0)

Row | SMILES | growth inhibition [1] | growth inhibition [2] | growth inhibition (at 50.0 µM)
1 | COc1cc(O)c2c(c1)C(=O)c1cc3c(c(O)c1C2=O)C(OC1OC(C)C(OC)C(O)C1OC)C(OC)C(C)(O)C3=O (configuration not stated) | 22% (inactive) | 98% (active) | 98.3% (active) and 89.2% (active)
2 | COC(=O)[C@]1(C)CCC[C@]2(C)c3cc(C(C)=O)c(C(C)C)cc3CC[C@@H]12 | -1% (inactive) | -2% (inactive) | 99.5% (active) and -40.8% (inactive)
3 | O=C1C=CC(=O)N1c1ccc(N=Nc2ccccc2)cc1 | 98% (active) | 92% (active) | 87.2% (active) and 20.6% (inactive)
4 | c1ccc2c(c1)[nH]c1c(N3CCOCC3)nnc(N3CCOCC3)c12 | -2% (inactive) | -5% (inactive) | 35.3% (inactive)
5 | O=c1cc[nH]cc1 | 3% (inactive) | 5% (inactive) | 1% (inactive) and 24.7% (inactive)
6 | O=[N+]([O-])c1ccc2ccccc2c1O | 3% (inactive) | 98% (active) | 97.4% (active)
7 | c1cc2c3c(c1)c1cc4c(cc1c[n+]3CC2)OCO4 | 13% (inactive) | 18% (inactive) | 90.8% (active)
8 | CC(C)=CCC(O)C1=CC(=O)c2c(O)ccc(O)c2C1=O (configuration not stated) | 59% (inactive) | 94% (active) | 16.1% (inactive) and 89.1% (active) and 33.1% (inactive)
9 | CSc1ncnc2c1ncn2C1OC(CO)C(O)C1O (configuration not stated) | -1% (inactive) | -3% (inactive) | 38.9% (inactive) and -38.6% (inactive)
10 | Cc1ccnc2c1c(=O)c1ccccc1n2C | -6% (inactive) | -3% (inactive) | 46.2% (inactive)
11 | CC(=O)OC1OC(CI)C(OC(C)=O)C(OC(C)=O)C1OC(C)=O (configuration not stated) | 2% (inactive) | 49% (inactive) | 17.1% (inactive) and 5.75% (inactive)
12 | CCO/C=C1\SC(=S)N(c2cccc(O)c2)C1=O | 29% (inactive) | 72% (active) | -2.6% (inactive)
13 | CC(=O)OCC1OC(n2c(=S)n(-c3ccccc3)c(=O)c3ccccc32)C(OC(C)=O)C(OC(C)=O)C1OC(C)=O (configuration not stated) | 17% (inactive) | 17% (inactive) | 9.15% (inactive) and -3.95% (inactive)
14 | CS(=O)(=O)OC1CC(n2ccc(=O)[nH]c2=O)OC1COC(c1ccccc1)(c1ccccc1)c1ccccc1 (configuration not stated) | 0% (inactive) | 92% (active) | 2.9% (inactive) and 96.3% (active)
